Compound activity deposited in PubChem by National Center for Advancing Translational Sciences (NCATS).
HepG2 viability – HepG2 cytotoxicity, counter-screen for TGF-b inhibitors; 410,000 tested, 0.76% active; AID 588856; HepG2 CAGA-GFP viability, ATP luminescence, 18 h; Potency, µM (series often up to 46.1 µM), without a hit: at the top dose activity change, negative = cytotoxicity, hits mostly cytotoxic
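CellTiter-Glo luminescence gave cytotoxicity after 18 hours at 37 degrees C. The cells were HepG2 CAGA-GFP in 1% FBS DMEM, stimulated with 500 pg/mL TGF-beta after compound addition. %Activity was normalised to no-cell wells (complete cell-killing) and DMSO (no toxicity), and curves were fitted and classified.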
A549 tox – kills or reduces viability of A549 cells in Nrf2 counter-screen; A549 ARE-Fluc cells, CellTiter-Fluor viability, 18-24 h; Potency, µM (doses to about 46 µM), for inactives: at the highest dose activity change, negative = cytotoxicity, usual class: inhibitors; 390,000 tested, 0.16% active; AID 504648; further: on the % scale 0 is the no-effect control and ±100 the full control effect
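A549 ARE-Fluc cells in 5% FBS OPTI-MEM, 5000 cells/well, rested 2 h then exposed to compounds in concentration-response for 18-24 h at 37 °C. Viability by CellTiter-Fluor fluorescence (Ex 405/Em 525) after 30 min; luciferase luminescence (BugLite, 15 min, RT) read afterwards.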
TGFb SMAD3 inh – inhibitors of TGF-b signaling | 410,000 tested, 1.2% active | AID 588855 | Potency, µM (titrated, usually from 46.1 µM), for the others: at the highest dose activity, negative = inhibition, usual class: inhibitors | HepG2 CAGA-GFP TGF-b/SMAD3 reporter, GFP fluorescence, 18 h; TGF-beta stimulated, 500 pg/mL final; further: on the % scale 0 is the no-effect control and ±100 the full control effect; nearly all actives have a fitted effect of over 65% in size
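GFP signal (ex488/em500-530) from TGF-beta-stimulated HEPG2 CAGA-GFP cells, 500 pg/mL final, 18 h at 37 degrees C in DMEM plus 1% FBS, normalized to unstimulated and DMSO-stimulated controls.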
Nrf2 ARE act – activators of Nrf2 (ARE) signaling | AID 624171 | AREc32 ARE-luciferase reporter (MCF7-derived line), luminescence, 24 h | 410,000 tested, 0.31% active | Potency, µM (titrated, usually from 46.1 µM), for the others: top-dose activation, actives largely listed as activators; further: % of control where 0% means no effect; nearly all actives have a fitted effect of over 65% in size
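AREc32_Fluc, 1000 cells/well, OPTI-MEM + 5% FBS, o/n 37 deg C 5% CO2; 23 nL cpd by pin tool, 24 hr; Steady-Glo 30 min RT, luminescence.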
Nrf2 inh – blocks Nrf2 signaling. 360,000 tested, 2.1% active. Potency, µM (series often up to 46 µM), for inactives: at the top dose activity change, negative = inhibition, actives largely listed as inhibitors. A549 ARE-Fluc reporter, luciferase luminescence, 18-24 h; further: on the % scale 0 is the no-effect control and ±100 the full control effect; nearly all actives have a fitted effect of over 60% in size
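Nrf2 function is reported as luminescence of an ARE-controlled luciferase in A549 cells. Compounds were tested at several concentrations, and a CellTiter-Fluor read on the same wells flagged cytotoxicity.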
Active calls of the source: *; ? = inconclusive; . = not tested or not shown; [ ] = another dose, or the depositor's remark. Sampled rows, rich in hits. Any-hit rate of the full collection: about 3.6%. The call rests on the fitted dose curve; in most records, active means well fitted curve in the direction sought with a large enough effect; inconclusive means small, poorly fitted or top-dose-only effect, or another doubt; inactive means no such curve, though single readings can be large; an effect the other way counts as inactive or inconclusive. Potency means the concentration at half of the fitted maximal effect.

SMILES | HepG2 viability | A549 tox | TGFb SMAD3 inh | Nrf2 ARE act | Nrf2 inh
CC(=O)c1ccc(N2CCN(c3ccc(C(F)(F)F)cn3)CC2)cc1 | 1.1% | 0.2% | -13.6% | -0.1% | 9.2µM*
Cc1ccc(N2CCN(C(=O)Cc3c(C(=O)O)c(C)cn3C)CC2)c(C)c1 | -6.2% | -7.3% | -8.4% | -1.1% | .
N#CC1=C(SCC(=O)NC23CC4CC(CC(C4)C2)C3)NC(=O)C(C#N)C12CCCCC2 (centres undefined) | -26.1% | ? | 11.2µM* | 0.7% | 14.6µM*
COc1ccc(C(=O)Nc2ccccc2-c2nnn(CC(=O)N3CCOCC3)n2)cc1 | 5.7% | 5.3% | -6.9% | 0.2% | 3.4%
CCCn1c(N)c(C(=O)CN(C)CC(=O)Nc2ccccc2CC)c(=O)[nH]c1=O | -22.2% | 1.6% | ? | -0.4% | -13.9%
COCc1cc(=O)n2[nH]cc(-c3ccccc3)c2n1 | -9.1% | -3.5% | -11.6% | 1.9% | 4.9%
CCc1ccccc1NC(=O)CCCN1C(=O)CCn2nc(-c3cn(C)c4ccccc34)cc21 | -39.7% | -17.5% | -27.0% | 0.3% | .
O=C(c1ccc(Oc2ccc([N+](=O)[O-])cc2)cc1)N1CCCCCC1 | -18.7% | -10.3% | ? | 0.3%[9.22 µM] | 5.8µM*
CCOC(=O)c1c(Nc2ccc(C)cc2)nnc(-c2ccccc2)c1-c1ccccc1 | -16.8% | -14.5% | ? | 1.0% | 18.4µM*
Cc1ccc(Nc2c(-c3ccc(C)cc3)nc3ccc(C)cn23)cc1 | 12.9% | 1.8% | 17.9% | 0.7% | 14.7%
Cc1ccc(-n2ncc3c(SCc4cccnc4)ncnc32)c(C)c1 | -5.8% | -19.8% | ? | 2.7% | 4.11µM*
CN(c1ccc(F)cc1)S(=O)(=O)N1CCCC(C(=O)NCc2cccc(Br)c2)C1 (centres undefined) | -54.2% | -3.5% | 8.91µM* | 0.0% | -76.1%
Cc1ccc(CNC(=O)c2cc3sc(Cl)cc3n2C)cc1 | -6.3% | -3.1% | . | 0.7% | ?
COc1ccc(S(=O)(=O)N2CCCCCC2)cc1NC(=O)Cc1cccc(C(F)(F)F)c1 | -9.1% | . | -21.8% | 0.0% | .
CC1=C(C(=O)N2CCOCC2)CC(CC(=O)NCc2cccc3ccccc23)C(=O)N1CCCN1CCCC1=O (centres undefined) | -11.2% | . | -2.0% | -0.1% | .
CC(CNC(=O)COc1ccccc1)OC(=O)Nc1cccc(Cl)c1 (centres undefined) | 3.9% | -1.2% | -4.7% | -0.2% | -0.4%
CCOC(=O)[C@H]1[C@H]2COc3ccc(Cl)cc3[C@@H]2N2C(=O)c3ccc(C)cc3NC(=O)[C@@]12C | 0.1% | -10.2% | -17.6% | -0.1% | 16.0%
NC(CCc1ccccc1)c1csc(Nc2ccc(C(=O)c3ccccc3)cc2)n1 (centres undefined) | 15.8µM* | . | ? | 4.6%[9.22 µM] | .
COc1ccc(Cn2c(C)nc3c(c2=O)c2nc4ccccc4nc2n3Cc2ccco2)cc1 | -11.5% | -17.2% | -16.4% | 2.7% | 18.4µM*
CCN(CC(=O)Nc1ccc(NC(C)=O)cc1)C(=O)/C=C/c1ccc(C)o1 | 0.5% | -3.0% | 2.2% | -0.3% | 16.0%
O=C(COc1ccccc1Cl)NCC1(N2CCOCC2)CCCCC1 | -31.6% | 0.1% | ? | 3.2% | 3.8%
O=C(Nc1nc(-c2cccs2)cs1)c1ccc([N+](=O)[O-])o1 | 11.2µM* | -2.9% | ? | ? | 13.1%
COc1cc(C(=S)N2CCC(C)CC2)ccc1O | -4.1% | . | ? | 0.1% | 18.4µM*
Cc1ccc(-c2cc(C(=O)N/N=C/c3ccccc3O)n[nH]2)o1 | -49.1% | -10.9% | ? | 4.7% | -16.2%
COc1ccc(NC(=O)Nc2nnc(-c3ccco3)s2)cc1 | -7.0% | -5.3% | 13.3% | 12.6µM* | ?
SMILES | HepG2 viability | A549 tox | TGFb SMAD3 inh | Nrf2 ARE act | Nrf2 inh
O=C(c1ccc2c(=O)n(Cc3ccco3)c(=S)[nH]c2c1)N1CCN(Cc2ccc3c(c2)OCO3)CC1 | . | ? | . | . | 16.4µM*
CC1Sc2ccc(S(=O)(=O)CCC(=O)Nc3cc(F)ccc3F)cc2NC1=O (centres undefined) | -0.9% | -4.1% | -7.5% | 1.4% | -13.5%
Cc1cc(C)cc(NC(=O)CSc2ccc(-c3cccs3)nn2)c1 | -27.8% | -2.1% | ? | 0.3% | 10.3µM*
O=C(NC(NC(=S)Nc1ccc(Cl)c(Cl)c1)C(Cl)(Cl)Cl)c1ccco1 (centres undefined) | -42.7% | ? | ? | 3.7% | ?
C#CC[N+](CC)(CC)CC#Cc1cccc(Cl)c1 | -26.7% | -16.6% | -2.6% | -0.4% | 10.3µM*
O=C1NC[C@@H](CCCCN2C[C@H](Cc3ccc(O)cc3)N(CCC3CCCCC3)C(=O)C2=O)N(CCC2CCCCC2)C1=O | . | . | . | -0.8% | .
O=C(Nc1nc(-c2ccccc2)cs1)c1cccc([N+](=O)[O-])c1 | -13.3% | -24.2% | ? | 5.3% | 8.2µM*
CCOC(=O)Nc1ccc2c(c1)nc1n2CCN(CCOC)C1 | 1.3% | 12.2% | -3.5% | 2.3% | ?
CC(=O)n1cc(N(C(=O)CCl)c2ccc(C)cc2)c2ccccc21 | 5.01µM* | -10.4% | 5.62µM* | ? | -12.0%
CCOC(=O)N1CCN(C(=S)Nc2ccccc2C)CC1 | 17.9% | 5.7% | 5.2% | -0.4% | -6.3%
Clc1ccc(Sc2cnc3ccccc3n2)cc1 | -2.7% | 10.6% | 0.0% | 2.6% | ?
O=C(CN1C2=NCCCN2c2ccccc21)c1cccc(Br)c1 | -38.3% | -7.8% | ? | 14.1% | 10.7%
CCOc1ccc(CCNC(=O)c2ccc3ccccc3n2)cc1OCC | -25.5% | -7.4% | -5.5% | 20.0% | ?
Nc1ccc(-c2n[nH]c(=O)c3ccccc23)cc1N | 15.8% | 0.0% | 4.1% | 3.4% | 16.4µM*
CCC(=O)O[C@]1(C(=O)CCl)[C@@H](C)C[C@H]2[C@@H]3CCC4=CC(=O)C=C[C@]4(C)[C@@]3(F)[C@@H](O)C[C@@]21C | -1.5% | -7.2% | 13.4% | -0.5% | ?
CC1CCC2(CC1)NC(=O)N(CC(=O)Nc1cccc(S(=O)(=O)N3CCOCC3)c1)C2=O (centres undefined) | -54.4% | -6.2% | 3.8% | -0.5% | ?
CN(C)CC(CCC(CN(C)C)C(=O)c1ccccc1)C(=O)c1ccccc1 (centres undefined) | -102.6% | ? | 6.31µM* | ? | 18.4µM*
